Test results taken from PubChem BioAssay (NCI).
Compounds without any hit were thinned out: in the full panel of roughly 83,000, 20% have a hit.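 Step 1: grow cells in 96-well plates. Step 2: add test compound at a single concentration. Step 3: incubate 48 h. Step 4: record percent growth.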 Values without a mark were called inactive. Calls of active or inactive are those of the source. The calls were made as follows: active = growth percent below 10; inactive = the rest.

System: COLO 205 colon
Test: NCI-60 one-dose screen, 48 h (100 = growth as untreated, 0 = no growth, -100 = all killed)
Details: 10 µM

Structure (SMILES) | growth
CN(C)CCOc1nc2ccccc2c2c1-c1ccc(Cl)cc1C2=O | -76.1% (active)
CCOC(=O)C(CSC(c1ccccc1)(c1ccccc1)c1ccccc1)NC(=O)C(CSC(c1ccccc1)(c1ccccc1)c1ccccc1)NC(c1ccccc1)(c1ccccc1)c1ccccc1 (centres undefined) | 112%
O=C1OCC2=C1C(c1cccc(Cl)c1)c1cc3c(cc1N2CCO)CCC3 (centres undefined) | -47.1% (active)
O=C(Nc1ccc(Cl)cc1)N1NC(c2ccc(Cl)cc2)C=C1c1ccccc1 (centres undefined) | 99.3%
S=c1[nH]ccn1-c1c(Cl)cccc1Cl | 115%
Cc1ccc(NC(=O)CSc2nc3ccccc3c(=O)n2CCc2ccccc2)c(C(=O)O)c1 | 103%
O=S(=O)(NCCCNc1nccc(-c2c(-c3ccc(F)cc3)nc3sccn23)n1)c1ccc(F)cc1 | 21%
CCn1cc(C(=O)O)c(=O)c2cnc(N3CCCC3)nc21 | 111%
O=c1c2ccccc2nc(SCCN2CCCCC2)n1CCc1ccccc1 | 74.7%
COc1cc2cc3c(nc2cc1OC)CCN3Cc1ccc(NC(=O)c2ccc(Cl)c(C(F)(F)F)c2)cc1 | 109%
CN(C)C(=S)N/N=C\C=N/NC(=S)N(C)C | -1.67% (active)
COc1cc(Cl)cc(-c2nn(-c3cccc(NC(=O)c4ccc(Cl)c(Cl)c4)c3)cc2-c2ccncc2)c1 | 81.5%
CCCCCCCCCCCCCCCC(=O)OC1[C@@H](OC(=O)CCCCCCCCCCCCCCC)[C@@H](C(=O)N[C@@H](CCCCN)C(=O)OC)O[C@H]1n1cnc2c(=O)[nH]c(NC(=O)C(C)C)nc21 (some centres undefined) | 101%
CSc1nn(-c2ccccc2)c2ncnc(Oc3ccccc3)c12 | 118%
COc1ccc(/C=C/C(=O)Nc2ccc(-c3nc4ccc(OC)cc4s3)cc2)cc1 | 121%
O=C(/C=C/c1cc2ccccc2[nH]c1=O)c1ccc2c(c1)OCO2 | 95.7%
COc1ccc(N2C(=O)C3c4[nH]c5ccc(OCc6ccccc6)cc5c4C4CCC(C(C)C)CC4C3C2=O)cc1 (centres undefined) | 102%
COc1cc(C(=C2O[C@@H]([C@H]3COC(C)(C)O3)[C@H]3OC(C)(C)O[C@@H]23)c2cc(OC)c(OC)c(OC)c2)cc(OC)c1OC | 117%
COc1ccccc1/C=C/C(=O)c1ccccc1 | 84.8%
COc1ccc(C2=Nc3c(C)nn(-c4ccccc4)c3NC(c3ccc(Oc4ccnc5cc(Cl)ccc45)c(OC)c3)C2)cc1 (centres undefined) | 83.6%

Structure (SMILES) | growth
NC(=O)SCC(=O)Nc1ccc(S(N)(=O)=O)cc1 | 107%
c1ccc([I+]c2ccccc2)cc1 | 55%
CCN1CCCC1CNC(=O)c1ncc(-c2ccc(C(F)(F)F)cc2)c(NC2CCCCCC2)n1 (centres undefined) | 42.7%
Cc1ccc(N=Nc2c(N)nc(N)[nH]c2=O)cc1C | 112%
COc1ccc(/C=C2/CN(C(=O)c3ccc(C)cc3)C/C(=C\c3ccc(OC)cc3)C2=O)cc1 | 97.6%
COc1cc(-c2cc(/C=C3\C(=O)Nc4cc(Cl)ccc43)[nH]n2)cc(OC)c1OC | 7.07% (active)
O=C(Nc1cccc(-n2cc(-c3ccncc3)c(-c3ccc(O)c(Cl)c3)n2)c1)c1ccc(N2CCOCC2)c(C(F)(F)F)c1 | 51.2%
COc1ccccc1CNCCCN1C(=O)c2ccc3c4c(ccc(c24)C1=O)C(=O)N(CCCN)C3=O | -87.5% (active)
N=c1c2c(-c3ccccc3)c(-c3ccccc3)n(Cc3ccccc3)c2ncn1CCCO | -5.84% (active)
CCCC(F)C(=O)O (centres undefined) | 108%
O=C(N/N=C\c1cc(Cl)ccc1[N+](=O)[O-])c1ccco1 | 139%
COC(=O)c1ccc(=O)oc1 | 119%
Oc1[nH]c2ccc(Cl)cc2c1/C=c1/ccc2c(c1)N=C(c1cc(F)cc(F)c1)N=2 | 77.1%
CN(Cc1ccccc1)Cc1ccc([N+](=O)[O-])cc1I | 104%
O=C(CCCCC(=O)Nc1ccc2c(c1)/C(=C/c1ccc[nH]1)C(=O)N2)NO | 89%
O=C1/C(=C/c2ccc(Cl)cc2)SC(=Nc2ccc(Cl)cc2)N1Cc1nc2ccccc2[nH]1 | 98%
O=C(C[P+](c1ccccc1)(c1ccccc1)c1ccccc1)C[P+](c1ccccc1)(c1ccccc1)c1ccccc1 | -27.9% (active)
N=C(N)c1ccc(-c2ccc(-c3ccccc3)o2)nc1 | -13% (active)
COc1cc(/C=C2\CCCC3=C2N=C2SC=NN2C3c2cc(OC)c(OC)c(OC)c2)cc(OC)c1OC (centres undefined) | 25.7%
